Source: PubChem BioAssay (NMMLSC)
Rows were chosen to be rich in hits. Some 1.2% of all compounds tested hit in one or more screens of this group.
Avidin fluor – avidin bead compound fluorescence profile; actives 0.38% (n = 220,000); fluorescence (KMESF) at 10 µM; Avidin beads, compound fluorescence 488/530 nm, flow cytometry; active compounds read high; in the data active means fluorescence above about 47
RGS16-Gao HTS – RGS16-Galphao interaction regulator (human) | O15492+P09471 | actives 0.38% (n = 220,000) | AID 1441 | bead-based flow cytometry RGS16-Galphao binding, fluorescence; actives lie on both sides | binding response (% of control), % at 10 µM;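 further: Galphao activated by GDP with aluminum fluoride before binding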
GSH fluor – compound fluoresces at 488/530 nm on GSH beads. GSH beads flow cytometry, compound fluorescence 488/530 nm; active compounds read high. fluorescence (KMESF) at 10 µM. actives 0.25% (n = 190,000). AID 1776; in the data active means fluorescence above about 89;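 further: glutathione beads carrying GST-tagged Bcl family fusion proteins plus one bare bead set; values are compound well signal with DMSO vehicle wells as background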
RGS4-Gao reg – human RGS4-Galphao interaction regulation. actives 0.33% (n = 220,000). Multiplexed bead flow cytometry, RGS4-Galphao binding; actives lie on both sides. binding response (% of control), % at 10 µM. P09471; in the data active means binding response below about 49% or above about 150%; inactive means in between;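 further: fluorescent Galphao activated with aluminum fluoride binding bead-coupled RGS4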
RGS8-Gao reg – regulators of human RGS8-Galphao interaction; P09471; multiplexed bead flow cytometry, RGS8-Galphao binding; actives lie on both sides; response (percent of control binding), % at 10 µM; actives 0.34% (n = 220,000); in the data active means response below about 60% or above about 140%; inactive means in between;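 further: Galphao activated as the GDP aluminium fluoride complex binding bead-coupled RGS8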
RGS7-Gao reg – regulators of human RGS7-Galphao interaction | Multiplexed bead flow cytometry, RGS7-Galphao binding; actives lie on both sides | actives 0.35% (n = 220,000) | binding response (% of control), % at 10 µM | P09471; in the data active means binding response below about 49% or above about 150%; inconclusive means no clear call, values can overlap the other calls; inactive means in between;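 further: fluorescent Galphao held in activated GDP-AlF4 state binding bead-coupled RGS7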
RGS4-Gao HTS – RGS4-Galphao interaction regulator (human). shares compounds with RGS16-Gao HTS. multiplexed bead flow cytometry, RGS–Galpha-o binding. RGS4–Galpha-o binding response, % at 10 µM. actives 99% (n = 1,600). AID 1504;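 further: fluorescently labeled Galpha-o bound to GDP with aluminium fluoride binding biotinylated RGS beads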
Target sequence (P09471 whole entry, looked up): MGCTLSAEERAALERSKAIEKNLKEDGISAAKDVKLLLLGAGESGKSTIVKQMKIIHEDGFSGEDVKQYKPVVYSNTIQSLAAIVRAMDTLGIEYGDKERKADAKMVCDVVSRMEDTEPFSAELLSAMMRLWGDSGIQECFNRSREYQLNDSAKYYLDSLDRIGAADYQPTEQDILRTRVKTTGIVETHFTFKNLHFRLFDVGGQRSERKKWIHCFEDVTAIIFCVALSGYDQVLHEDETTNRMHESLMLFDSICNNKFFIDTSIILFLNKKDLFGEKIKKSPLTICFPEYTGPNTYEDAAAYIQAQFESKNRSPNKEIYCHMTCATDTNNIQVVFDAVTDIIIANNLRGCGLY
Target sequence (P49798 whole entry, looked up): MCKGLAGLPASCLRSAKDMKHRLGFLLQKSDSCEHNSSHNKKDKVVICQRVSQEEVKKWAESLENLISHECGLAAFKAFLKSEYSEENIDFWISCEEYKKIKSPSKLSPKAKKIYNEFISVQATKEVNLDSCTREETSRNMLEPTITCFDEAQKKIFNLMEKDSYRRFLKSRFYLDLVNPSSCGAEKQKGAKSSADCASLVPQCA
Biotin-avidin – counter-screen: compounds disrupting biotin binding to avidin beads. shares compounds with RGS16-Gao HTS. AID 1783. streptavidin beads, fluorescein-biotin binding, flow cytometry. 1,700 tested, under 10 active. inhibition, % at 10 µM;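 active means inhibition above 50%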;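 further: median green fluorescence of gated singlet beads compared with DMSO control wells; 0% = DMSO wells and 100% = complete loss of bead fluorescence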
RGS8-Gao single – RGS8-Galphao interaction regulation, single point confirmation; actives 3% (n = 1,700); bead-based flow cytometry RGS8-Galphao binding, fluorescence; actives lie on both sides; shares compounds with RGS16-Gao HTS; binding response (% of control), % at 10 µM; AID 1836; in the data active means binding response below about 72% or above about 130%; inactive means in between;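 further: Galphao activated as GDP AlF4 complex before binding bead RGS8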
RGS7-Gao single – confirmation of regulators of human RGS7-Galphao interaction. shares compounds with RGS16-Gao HTS. bead-based flow cytometry RGS7-Galphao binding; actives lie on both sides. response (percent of control binding), % at 10 µM. actives 7.8% (n = 1,700). AID 1837; in the data active means response below about 75% or above about 130%; inactive means in between;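 further: fluorescent Galphao activated with GDP and aluminum fluoride binding bead-coupled RGS7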
RGS16-Gao single – RGS16-Galphao interaction regulation, single point confirmation; bead-based flow cytometry, RGS16-Galphao binding; actives lie on both sides; actives 4% (n = 1,700); response (% of control binding), % at 10 µM; shares compounds with RGS16-Gao HTS; in the data active means response below about 74% or above about 130%; inactive means in between;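 further: Galphao activated as the GDP aluminium fluoride complex binding bead-coupled RGS16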
RGS4-Gao confirm – RGS4-Galphao interaction regulation, single point confirmation; binding response (% of control), % at 10 µM; RGS4-Galphao binding, multiplexed bead flow cytometry; actives lie on both sides; actives 4% (n = 1,700); shares compounds with RGS16-Gao HTS; in the data active means binding response below about 74% or above about 130%; inactive means in between
RGS19-Gao single – confirmation of regulators of human RGS19-Galphao interaction | shares compounds with RGS16-Gao HTS | bead-based flow cytometry RGS19-Galphao binding; actives lie on both sides | response (percent of control binding), % at 10 µM | actives 5% (n = 1,700) | AID 1841; in the data active means response below about 50% or above about 160%; inactive means in between;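 further: 100% = no compound control and 0% = blank background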
The depositor's hits bear a star; u = inconclusive; x = no result shown; [ ] = dose if it differs, or a comment. Unless noted, how the calls were made is not given here.

SMILES	Avidin fluor	RGS16-Gao HTS	GSH fluor	RGS4-Gao reg	RGS8-Gao reg	RGS7-Gao reg	Biotin-avidin	RGS8-Gao single	RGS7-Gao single	RGS16-Gao single	RGS4-Gao confirm	RGS19-Gao single	others
Cn1c(SCC(=O)c2ccccc2)nnc1-c1cccc(N)c1	-2	-92*	47	60	89	77	-1	104	108	106	105	105	RGS4-Gao HTS=60*
O=C(CCCCn1c(=O)[nH]c2ccccc2c1=O)NCCc1c[nH]c2ccccc12	7	91	14	103	96	101	x	x	x	x	x	x
CC(C(=O)c1c[nH]c(C(N)=O)c1)c1ncc(C(F)(F)F)cc1Cl (stereo unspecified)	12	49	11	53	58*	51	-2	100	101	101	101	96	RGS4-Gao HTS=53*
CCSC1=C(C#N)C2(CCCCC2)C(C#N)C(=O)N1 (stereo unspecified)	6	90	13	91	94	88	x	x	x	x	x	x
O=C(NCCO)Nc1ccc2nc(-c3ccco3)c(-c3ccco3)nc2c1	-1	17*	9	66	48*	40*	x	x	x	x	x	x	RGS4-Gao HTS=66*
O=c1[nH]c2cc3c(cc2cc1CN(CCO)S(=O)(=O)c1ccccc1)OCCO3	8	93	x	99	100	u	x	x	x	x	x	x
Cc1ccccc1NC(=O)Cn1nnc(-c2ccc(CN3CCC(C)CC3)cc2)n1	8	102	x	103	105	u	x	x	x	x	x	x
CCOC(=O)C(C)Sc1nc2c([nH]c3ccccc32)c(=O)n1C (stereo unspecified)	7	103	15	100	100	100	x	x	x	x	x	x
COc1ccc(NC(=S)NC2CCCCCC2)c(OC)c1	9	22*	5	103	92	106	1	101	122	101	107	92	RGS4-Gao HTS=103*
O=C(CC1CCCCC1)NCc1nc(-c2ccccc2)no1	8	104	x	103	100	u	x	x	x	x	x	x
COc1ccc(NC(=O)CCCn2c(=O)oc3ccccc32)cc1Cl	7	8.8*	7	88	71	89	x	x	x	x	x	x	RGS4-Gao HTS=88*
CN(C)C=NC(=O)c1cn(-c2ccc(F)cc2)c(=O)c2ccccc12	8	208	12	107	126	111	x	x	x	x	x	x
CC1(C)CC(NC(=O)C23CCC(C)(C2Br)C3(C)C)CC(C)(C)N1 (stereo unspecified)	8	107	x	105	106	u	x	x	x	x	x	x
Cc1onc(-c2ccccc2Cl)c1C(=O)NCc1cccs1	17	103	22	101	103	102	x	x	x	x	x	x
CCOc1ccc(-n2cc(-c3ccc(OC)c(OC)c3)[nH]c2=S)cc1	9	90	12	101	89	u	x	x	x	x	x	x
Cn1ncc(Cl)c1C(=O)NC1C2CC3CC(C2)CC1C3 (stereo unspecified)	20	108	11	97	101	98	x	x	x	x	x	x
COc1ccc(CN2CCN(S(=O)(=O)c3ccc(F)cc3)CC2)c(OC)c1OC	9	99	56	84	101	99	x	x	x	x	x	x
